KDM5B inhibitor = Primary screen for KDM5B Histone Demethylases FDH-coupled qHTS | KDM5B demethylase, FDH-coupled NADH fluorescence (FDH is formaldehyde dehydrogenase) | Lysine-specific demethylase 5B (Homo sapiens), Q9UGL1 | Potency, µM (highest dose often 57.7 µM), actives largely listed as inhibitors | 220,000 compounds, 2.6% hits | AID 1347165, 2019; note: potency is the fitted concentration of half-maximal effect; 0% is about no effect; nearly all actives have a fitted effect of over 70% in size
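Here, H3K4me3 peptide (12.5 µM in substrate mix) is demethylated by KDM5BΔAP, 200 nM final, after 10 min compound exposure. Formaldehyde product is coupled through FDH (0.25 U/mL in mix) to NADH fluorescence; 30-min ΔRFU feeds dose-response curves.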
SNCA expr inhib = Primary qHTS assay for inhibitors of alpha-synuclein gene (SNCA) expression | 140,000 compounds, 0.17% hits | AID 1671194, 2021 | HEK-293 SNCA-luciferase knock-in, luminescence, 24 h | Potency, µM (highest dose often 57.2 µM), without a hit: at the highest dose activity change, negative = inhibition, usual class: inhibitors;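 note: potency is the fitted concentration of half-maximal effect; plate controls were DMSO cells for no effect and cell-free wells for full effect; nearly all actives have a fitted effect of over 45% in size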
IP6K1 inhibitor = Primary qHTS assay for small molecule inhibitors of Inositol hexaphosphate kinase 1 (IP6K1); activity change, % (series mostly up to about 58 µM); Inositol hexakisphosphate kinase 1 (Homo sapiens), Q92551; IP6K1 kinase, ADP-Glo luminescence, 2 h; active compounds read low; 140,000 compounds, 0.81% hits; AID 1645851, 2021; in the data active = activity change below about -25%; note: % is set by controls: 0 for no effect and ±100 for the full control effect
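ADP-Glo luminescence measures ADP made by human IP6K1 during a 2 h RT reaction with ATP/IP6 (mix at 1.3 mM/130 uM); top library doses 57.5 and 19.1 uM final.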
SNCA viab count = GF-AFC viability counterscreen for inhibitors of alpha-synuclein gene (SNCA) expression | HEK-293-SNCA-luc viability, GF-AFC fluorescence, 24 h | Potency, µM (titrated, usually from 57.1 µM), inactives show at the highest dose activity change, negative = cytotoxicity, hits mostly cytotoxic | 150,000 compounds, 0.12% hits;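 note: potency is the fitted concentration of half-maximal effect; 0% = DMSO-treated cells and -100% = medium-only wells without cells; nearly all actives have a fitted effect of over 30% in size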
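HEK-293-SNCA-luc cells (1500/well) plated 24 h, then exposed 24 h to a dilution series; GF-AFC added 30 min at 37C, fluorescence 405/540 nm; normalised to medium-only and DMSO wells, Hill fit.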
Starred values were filed as active, the others as inactive; i = inactive; u = inconclusive; x = no result given; [ ] = another dose, or the depositor's remark. An excerpt weighted towards active compounds, which were near 2.9% of everything screened. Unless noted, calls come from the whole dose curve; as a rule, active = well fitted curve in the direction sought with a large enough effect; inconclusive = small, poorly fitted or top-dose-only effect, or another doubt; inactive = no such curve, though single readings can be large; an effect the other way counts as inactive or inconclusive.

SMILES | KDM5B inhibitor | SNCA expr inhib | IP6K1 inhibitor | SNCA viab count
O=C(c1cc(=O)c2ccccc2o1)N(Cc1ccc(F)cc1)C1CCS(=O)(=O)C1 (centres undefined) | i | x | x | x
Cc1ccccc1-c1nc2cnccn2c1NCCC(=O)NC1CCCCC1 | 28µM* | 14% | 9 | 29%
COc1cccc2sc(N3CCN(C(=O)CCS(=O)(=O)c4ccc(C)cc4)CC3)nc12 | i | x | x | x
O=C(Cc1ccccc1)N1CCCC2(C1)Nc1cccnc1NC2=NC1CCCC1 (centres undefined) | 28µM* | 21% | 3 | -18%
COCCOc1cc(-c2noc([C@@H]3CCCN3Cc3ccc(C(=O)O)cc3)n2)ccn1 | u | 14%[87.6 µM] | 10 | 2%[87.6 µM]
O=C(c1cc[nH]c(=O)c1)N1C[C@@H](CO)[C@H](c2ccccn2)C1 | 22µM* | -12% | 0 | 3%
CN(c1ccccc1)c1ccc2nnc(-c3cc(C(=O)NCC4CCCO4)ccn3)n2n1 (centres undefined) | i | -13%[87.6 µM] | -21 | 2%[87.6 µM]
O=C(NCCc1ccncc1)c1ccc(-c2nnc3ccc(NC(=O)C4CCC4)cn23)cc1 | 28µM* | 13% | -5 | -4%
CCC1CCCCN1C(=O)Cn1c(-c2ccc(F)cc2)nc(C)cc1=O (centres undefined) | i | x | x | x
COCCNC(=O)c1nc(-c2cccc(C(F)(F)F)c2)c2ccccn12 | 16µM* | 7% | 8 | 11%
O=C(c1ccccc1Cl)N1CCCN(c2ccc3nnc(-c4ccccc4)n3n2)CC1 | x | x | 7 | x
COCc1cc(NCCCNc2cccnc2)ncn1 | 14µM* | 0% | 4 | 0%
Cc1ccc(C(=O)N2CCCn3cc(-c4ccccc4)nc32)cn1 | u | 92% | -5 | -22%
c1ccc(-c2cnc(CSc3nnc(NC4CC4)s3)o2)cc1 | i | x | x | x
Cc1ccc2nc(-c3cccc(Cl)c3)cc(C(=O)O)c2c1 | i | x | x | x
O=C(O)CCC(=O)N[C@H]1CCN2C(=O)c3cc(-c4cccs4)ccc3NC(=O)[C@H]12 | 35µM* | -10%[87.6 µM] | 8 | 1%[87.6 µM]
COc1cc(OC)cc(C(=O)N2CCC(c3nc(C4CCOC4)no3)CC2)c1 (centres undefined) | i | 8% | 19 | 11%
COCCNc1ncccc1-c1noc([C@@H]2CCCN2C2CCC2)n1 | 32µM* | -23%[87.6 µM] | -12 | 0%[87.6 µM]
Cn1cc(-c2ccc3c(n2)CN(Cc2ccccc2)C(=O)CO3)cn1 | i | 17%[87.6 µM] | -5 | -10%[87.6 µM]
Oc1ccccc1CN1CCNc2cc(Nc3cccnc3)ncc2C1 | 35µM* | 15%[87.6 µM] | -22 | -14%[87.6 µM]
CC(C)c1nccn1CCCNC(=O)c1ccc(NC2CCC(O)CC2)nc1 (centres undefined) | 28µM* | 7% | 2 | 1%
Cc1ccc(/C=C(/C#N)c2nc3ccccc3[nH]2)cc1 | i | x | x | x
COc1ccc(NC(=O)C2CCN(c3cnccn3)CC2)cc1OC | i | x | x | x
COc1cccc(NC(=O)Cc2c[nH]c3ncc(-c4cccnc4OC)cc23)c1 | u | -14%[87.6 µM] | -12 | u
CC(C)CN(C)C(=O)c1cc(-c2cnn(C(C)C)c2)nc2cc(F)ccc12 | 28µM* | u | -5 | u
SMILES | KDM5B inhibitor | SNCA expr inhib | IP6K1 inhibitor | SNCA viab count
CC(C)c1ccc([S+](=O)([O-])c2nnn3c2nc(NCc2ccncc2)c2ccccc23)cc1 | 79µM* | u | -2 | -10%
NC(=O)c1nc(CN2CCCC(C(=O)Nc3cccc(-n4cccn4)c3)C2)no1 (centres undefined) | i | -13% | -9 | -3%
COc1ccc(C(=O)COC(=O)/C=C/c2ccc3c(c2)OCO3)cc1 | i | x | x | x
C[S+](=O)([O-])NCCn1ccc2cc(OC3CCN(C(=O)C4CCCC4)CC3)cnc21 | 35µM* | 6%[87.6 µM] | 6 | -3%[87.6 µM]
Cc1cc(C)cc(N2CCC(NC(=O)c3ccc4nc[nH]c4c3)C2=O)c1 (centres undefined) | i | -7% | -9 | -1%
CC[C@@]1(O)CCN(c2nc(N)c3cc(OC)c(OC)cc3n2)C[C@H]1O | 32µM* | -18% | 11 | -10%

Screening results as filed in PubChem BioAssay.
